Test results reported in PubChem BioAssay (NCATS).
Results filed as inconclusive are left out. The source made the active and inactive calls. Calls come from the whole dose curve; as a rule, active = well fitted cell-killing curve with a large enough effect; inconclusive = small, poorly fitted or top-dose-only effect, or effect the other way; inactive = no such curve, though single readings can be large or run the other way.

Assay: Quantitative High-Throughput drug screen in 47 multiple myeloma cell lines against the NCATS MIPE library collection: XG1_PLB cell viability assay (AID 1919866); note: nearly all actives have a fitted effect of over 35% in size
Conditions: CellTiter-Glo ATP, 48 h; series mostly up to 45.8 µM
Summary of the method: (§1)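 Cells were exposed to library compounds for 48 hours, after which ATP was measured by CellTiter-Glo. Signal was taken as median relative luminescence units.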
Potency is the fitted concentration of half-maximal effect.

Row | Compound | Potency
1 | O=C(N[C@@H](c1ccccc1)[C@@H]1CCCCN1)c1cccc(C(F)(F)F)c1Cl | 23.5 µM (active)
2 | Clc1ccc(COC(Cn2ccnc2)c2ccc(Cl)cc2Cl)cc1 (configuration not stated) | 18.7 µM (active)
3 | CC[C@H]1OC(=O)[C@H](C)C(=O)[C@H](C)[C@@H](O[C@H]2O[C@H](C)C[C@H](N(C)C)[C@@H]2O)[C@](C)(OC)C[C@@H](C)C(=O)[C@H](C)[C@H]2N(CCCCn3cnc(-c4cccnc4)c3)C(=O)O[C@]12C | inactive
4 | C=CCc1ccc(O)c(-c2ccc(O)c(CC=C)c2)c1 | 18.7 µM (active)
5 | COc1cccc2c1CCCC2CCCN1CCN(C2CCCCC2)CC1 (configuration not stated) | 18.7 µM (active)
6 | Nc1nc(F)nc2c1ncn2[C@@H]1O[C@H](COP(=O)(O)O)[C@@H](O)[C@H]1O | 29.6 µM (active)
7 | CO[C@H]1C[C@@H]2CC[C@@H](C)[C@@](O)(O2)C(=O)C(=O)N2CCCC[C@@H]2C(=O)O[C@H]([C@H](C)C[C@@H]2CC[C@H](OP(C)(C)=O)[C@H](OC)C2)CC(=O)[C@H](C)C=C(C)[C@@H](O)[C@@H](OC)C(=O)[C@H](C)C[C@H](C)C=CC=CC=C1C | inactive
8 | C=C1C(=O)OC(CCCCCCCC)C1C(=O)O (configuration not stated) | 14.8 µM (active)
9 | CCNc1cc(NC2CCC(O)CC2)nc(Nc2ccc3c(ccn3Cc3ccccc3)c2)n1 (configuration not stated) | 23.5 µM (active)
10 | CC(C)(C)c1cc(C(=O)O)c(NC(=O)Nc2ccc3[nH]ncc3c2)s1 | inactive
11 | CN(C)CCC=C1c2ccccc2COc2ccc(CC(=O)O)cc21 | 20.9 µM (active)
12 | CC[C@@H]1C=C(C)C[C@H](C)C[C@H](OC)[C@H]2O[C@@](O)(C(=O)C(=O)N3CCCC[C@@H]3C(=O)O[C@H](C(C)=C[C@@H]3CC[C@H](Cl)[C@H](OC)C3)[C@H](C)[C@@H](O)CC1=O)[C@H](C)C[C@H]2OC | 14.8 µM (active)
13 | CC(C)C(=O)Nc1ncc(-c2cc(C(F)F)nn2-c2c(Cl)cccc2Cl)s1 | 10.5 µM (active)
14 | O=C1Nc2ccc(Cl)cc2C(C#CC2CC2)(C(F)(F)F)O1 (configuration not stated) | 16.6 µM (active)
15 | CC=CCC=CCCC(=O)[C@H]1O[C@@H]1C(N)=O | 20.9 µM (active)
16 | CC1(C)CCC2=C(O1)c1ccccc1C(=O)C2=O | 26.4 µM (active)

Assay: Quantitative High-Throughput drug screen in 47 multiple myeloma cell lines against the NCATS MIPE library collection: VP6_DJ cell viability assay (AID 1919867); note: nearly all actives have a fitted effect of over 40% in size
Conditions: ATP luminescence, 48 h; series mostly up to 45.8 µM
Summary of the method: as §1

Row | Compound | Potency
17 | Clc1ccc(CCC(Cn2ccnc2)Sc2c(Cl)cccc2Cl)cc1 (configuration not stated) | 26.4 µM (active)
18 | N[C@H](CSC(c1ccccc1)(c1ccccc1)c1ccccc1)C(=O)O | 10.5 µM (active)
19 | CC[C@H]1OC(=O)[C@H](C)C(=O)[C@H](C)[C@@H](O[C@H]2O[C@H](C)C[C@H](N(C)C)[C@@H]2O)[C@](C)(OC)C[C@@H](C)C(=O)[C@H](C)[C@H]2N(CCCCn3cnc(-c4cccnc4)c3)C(=O)O[C@]12C | 11.8 µM (active)
20 | C=CCc1ccc(O)c(-c2ccc(O)c(CC=C)c2)c1 | 20.9 µM (active)
21 | COc1cccc2c1CCCC2CCCN1CCN(C2CCCCC2)CC1 (configuration not stated) | 16.6 µM (active)
22 | CC(=O)O[C@]1(C(C)=O)CC[C@@H]2[C@@H]3C[C@H](C)C4=CC(=O)CC[C@]4(C)[C@H]3CC[C@@]21C | 14.8 µM (active)
23 | Cc1cccc(Nc2nc(-c3ccncc3)cs2)c1 | 18.7 µM (active)
24 | CC=C(C)C(=O)O[C@H]1C(C)=C[C@]23C(=O)[C@@H](C=C(CO)[C@@H](O)[C@]12O)[C@H]1[C@@H](C[C@H]3C)C1(C)C | 26.4 µM (active)
25 | CCOC(CN1C(=O)[C@](CC(=O)Nc2ccc(C)cc2)(NC(=O)Nc2ccc(C)cc2)c2ccccc21)OCC | 26.4 µM (active)
26 | CC(C)(C)c1cc(C(=O)O)c(NC(=O)Nc2ccc3[nH]ncc3c2)s1 | inactive
27 | COc1ccc(C2CC(c3ccccc3)=NN2c2ccc(S(N)(=O)=O)cc2)cc1 (configuration not stated) | 16.6 µM (active)
28 | CC(C)C(=O)Nc1ncc(-c2cc(C(F)F)nn2-c2c(Cl)cccc2Cl)s1 | 18.7 µM (active)
29 | O=C1Nc2ccc(Cl)cc2C(C#CC2CC2)(C(F)(F)F)O1 (configuration not stated) | 16.6 µM (active)
30 | NC(=O)NN=Cc1ccc([N+](=O)[O-])o1 | 14.8 µM (active)
31 | CC=CCC=CCCC(=O)[C@H]1O[C@@H]1C(N)=O | 23.5 µM (active)
32 | CC(=O)Oc1cc2c(s1)CCN(C(C(=O)C1CC1)c1ccccc1F)C2 (configuration not stated) | 1.32 µM (active)

Assay: Quantitative High-Throughput drug screen in 47 multiple myeloma cell lines against the NCATS MIPE library collection: UTMC2_PLB cell viability assay (AID 1919868); note: nearly all actives have a fitted effect of over 55% in size
Conditions: CellTiter-Glo ATP luminescence, 48 h; viability (% of DMSO control): at 45.8 µM (top of the series)
Summary of the method: as §1

Row | Compound | Potency
33 | O=C(N[C@@H](c1ccccc1)[C@@H]1CCCCN1)c1cccc(C(F)(F)F)c1Cl | inactive
34 | Clc1ccc(CCC(Cn2ccnc2)Sc2c(Cl)cccc2Cl)cc1 (configuration not stated) | 18.7 µM (active)
35 | N[C@H](CSC(c1ccccc1)(c1ccccc1)c1ccccc1)C(=O)O | 9.35 µM (active)
36 | COc1cccc2c1CCCC2CCCN1CCN(C2CCCCC2)CC1 (configuration not stated) | 16.6 µM (active)
37 | CC(=O)O[C@]1(C(C)=O)CC[C@@H]2[C@@H]3C[C@H](C)C4=CC(=O)CC[C@]4(C)[C@H]3CC[C@@]21C | inactive
38 | CO[C@H]1C[C@@H]2CC[C@@H](C)[C@@](O)(O2)C(=O)C(=O)N2CCCC[C@@H]2C(=O)O[C@H]([C@H](C)C[C@@H]2CC[C@H](OP(C)(C)=O)[C@H](OC)C2)CC(=O)[C@H](C)C=C(C)[C@@H](O)[C@@H](OC)C(=O)[C@H](C)C[C@H](C)C=CC=CC=C1C | inactive
39 | O=C1NC(=O)C(=Cc2ccc(-c3ccc(F)cc3)o2)S1 | inactive
40 | CCNc1cc(NC2CCC(O)CC2)nc(Nc2ccc3c(ccn3Cc3ccccc3)c2)n1 (configuration not stated) | 37.2 µM (active)
41 | OC[C@H]1O[C@@H](Oc2cc(O)cc(C=Cc3ccc(O)cc3)c2)[C@H](O)[C@@H](O)[C@H]1O | inactive
42 | CC(C)(C)c1cc(C(=O)O)c(NC(=O)Nc2ccc3[nH]ncc3c2)s1 | inactive
43 | Cc1ccc([C@@H]2O[C@H](CO)[C@@H](O)[C@H](O)[C@@H]2O)cc1Cc1ccc(-c2ccc(F)cc2)s1 | inactive
44 | CC(C)C(=O)Nc1ncc(-c2cc(C(F)F)nn2-c2c(Cl)cccc2Cl)s1 | 20.9 µM (active)
45 | CO[C@H]1C[C@@H]2CC[C@@H](C)[C@@](O)(O2)C(=O)C(=O)N2CCCC[C@@H]2C(=O)O[C@H]([C@H](C)C[C@@H]2CC[C@H](OCCO)[C@H](OC)C2)CC(=O)[C@H](C)C=C(C)[C@@H](O)[C@@H](OC)C(=O)[C@H](C)C[C@H](C)C=CC=CC=C1C | 0.235 µM (active)
46 | CC(=O)Oc1cc2c(s1)CCN(C(C(=O)C1CC1)c1ccccc1F)C2 (configuration not stated) | 2.96 µM (active)
47 | CC1(C)CCC2=C(O1)c1ccccc1C(=O)C2=O | 20.9 µM (active)
